Reference: PubChem BioAssay (NCATS)
“And” between values parts separate entries of the source, which are not always exact repeats. Identical values can stand only once. Records with an inconclusive call do not appear. The source holds several records for some structures; these can differ, active in one and inactive in another. The source made the active and inactive calls. Unless noted, calls follow the shape of the dose curve; as a rule, active = well fitted curve in the direction sought with a large enough effect; inconclusive = small, poorly fitted or top-dose-only effect, or another doubt; inactive = no such curve, though single readings can be large; an effect the other way counts as inactive or inconclusive.

Tests used:
MKL-2 = test: qHTS assay to identify novel small-molecules to repurpose for Merkel cell carcinoma treatment (AID 1296009); details: MCC and control cell lines, CellTiter-Glo viability, 72 h; series mostly up to 46 µM; also: nearly all actives have a fitted effect of over 60% in size; also: potency is read from the fitted curve at half-maximal effect
How it was run: (§1)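 Cell viability, measured as CellTiter-Glo luminescence, was normalized between DMSO and no-cell wells. The cells had been exposed to 8- or 11-point compound dilutions for 72 hr at 37 degree celsius.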

C33A = test: Primary qHTS to identify gynecologic anti-cancer compounds using libraries of approved drugs and bioactive compounds (AID 1345084); details: Gynecologic cancer cell panel viability, ATPlite luminescence, 48 h; series mostly up to 57.5 µM; also: nearly all actives have a fitted effect of over 55% in size; also: potency is read from the fitted curve at half-maximal effect
How it was run: (§2)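 Luminescence from the ATPlite ATP-monitoring reagent indicates viable cell number; lower signal means cytotoxicity. Cells received compound 16 h after seeding and were exposed for 48 h across five concentrations.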

CAOV3 = test: as above; details: Gynecologic cancer cell panel viability, ATPlite luminescence, 48 h; series mostly up to 57.5 µM
How it was run: as §2

CASKI = test: as above; details: Gynecologic cancer cell panel viability, ATPlite luminescence, 48 h; series mostly up to 57.5 µM
How it was run: as §2

Es-2 = test: as above; details: Gynecologic cancer cell panel viability, ATPlite luminescence, 48 h; series mostly up to 57.5 µM
How it was run: as §2

HeLa = test: as above; details: Gynecologic cancer cell panel viability, ATPlite luminescence, 48 h; series mostly up to 57.5 µM
How it was run: as §2

Hek293T = test: as above; details: Gynecologic cancer cell panel viability, ATPlite luminescence, 48 h, control line for the selectivity index; series mostly up to 57.5 µM
How it was run: as §2

JEG-3 = test: as above; details: Gynecologic cancer cell panel viability, ATPlite luminescence, 48 h; series mostly up to 57.5 µM
How it was run: as §2

OV90 = test: as above; details: Gynecologic cancer cell panel viability, ATPlite luminescence, 48 h; series mostly up to 57.5 µM
How it was run: as §2

PA-1 = test: as above; details: Gynecologic cancer cell panel viability, ATPlite luminescence, 48 h; series mostly up to 57.5 µM
How it was run: as §2

SKOV3 = test: as above; details: Gynecologic cancer cell panel viability, ATPlite luminescence, 48 h; series mostly up to 57.5 µM
How it was run: as §2

Tov-21-G = test: as above; details: Gynecologic cancer cell panel viability, ATPlite luminescence, 48 h; series mostly up to 57.5 µM
How it was run: as §2

Tov112D = test: as above; details: Gynecologic cancer cell panel viability, ATPlite luminescence, 48 h; series mostly up to 57.5 µM
How it was run: as §2

[1] = Drug repurposing screens with cells derived from glioblastoma tumor samples (AID 1345199); details: GBM patient neurospheres viability, ATP luminescence, 48 h; also: nearly all actives have a fitted effect of over 40% in size; also: potency is read from the fitted curve at half-maximal effect; as to activity, negative = cell killing: % is scaled to controls: 0 for no effect and ±100 for the full control effect
How it was run: (§3)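 Primary testing used CD133+ neurospheres from four GBM patients, seven concentrations, 48 h exposure and ATP-based viability; confirmation added three slower-growing patient lines.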

[2] = target: Nuclear receptor subfamily 1 group I member 2 (Rattus norvegicus) (UniProt Q9R1A7); test: qHTS assay for small molecule activators of the rat pregnane X receptor (rPXR) signaling pathway (AID 651751; call rule not given here; also: 0% is about no effect); details: rPXR reporter cells, luciferase (One-Glo), 24 h
Nuclear receptor subfamily 1 group I member 2 (Rattus norvegicus), sequence (Q9R1A7 whole entry, looked up): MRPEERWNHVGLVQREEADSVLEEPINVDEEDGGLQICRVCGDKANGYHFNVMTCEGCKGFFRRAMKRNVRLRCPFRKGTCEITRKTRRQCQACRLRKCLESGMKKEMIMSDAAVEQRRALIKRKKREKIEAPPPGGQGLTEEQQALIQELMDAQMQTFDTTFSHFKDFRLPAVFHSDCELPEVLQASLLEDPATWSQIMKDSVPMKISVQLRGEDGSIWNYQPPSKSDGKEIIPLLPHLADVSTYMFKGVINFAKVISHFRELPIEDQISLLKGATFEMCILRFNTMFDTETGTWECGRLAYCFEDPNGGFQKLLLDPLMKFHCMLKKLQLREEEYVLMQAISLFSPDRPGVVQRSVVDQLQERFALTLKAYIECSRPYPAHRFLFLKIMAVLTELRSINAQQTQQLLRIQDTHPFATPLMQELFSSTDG

[3] = qHTS assay for small molecule activators of the human pregnane X receptor (PXR) signaling pathway (AID 720659; call rule not given here; also: 0% is about no effect)
UISO = test: qHTS assay to identify novel small-molecules to repurpose for Merkel cell carcinoma treatment (AID 1296009); details: MCC and control cell lines, CellTiter-Glo viability, 72 h; series mostly up to 46 µM; also: nearly all actives have a fitted effect of over 60% in size; also: potency is read from the fitted curve at half-maximal effect
How it was run: as §1

WaGa = test: as above; details: MCC and control cell lines, CellTiter-Glo viability, 72 h; series mostly up to 46 µM
How it was run: as §1

astro = test: Drug repurposing screens with cells derived from glioblastoma tumor samples (AID 1345199); details: viability, ATP luminescence, 48 h; series mostly up to 45.9 µM; also: nearly all actives have a fitted effect of over 40% in size; also: potency is read from the fitted curve at half-maximal effect; as to activity, negative = cell killing: % is scaled to controls: 0 for no effect and ±100 for the full control effect
How it was run: as §3

[4] = at 45.9 µM (top of the series), tumour line B
[5] = at 45.9 µM (top of the series), tumour line D
[6] = at 46 µM (top of the series), tumour line A

COP(=S)(OC)SCN1C(=O)c2ccccc2C1=O
inactive: Potency (C33A) | outcome (CAOV3) | outcome (CASKI) | Potency (Es-2) | Potency (HeLa) | outcome (Hek293T) | outcome (JEG-3) | Potency (OV90) | Potency (PA-1) | outcome (SKOV3) | Potency (Tov-21-G) | Potency (Tov112D) | activity, negative = cell killing [1, 4] -19.8% | activity, negative = cell killing [1, 5] -8.89% | max response [2] -5.41% | outcome [3]
active: Potency (MKL-2) 11.9 µM

CN1C(=O)CCS(=O)(=O)C1c1ccc(Cl)cc1 (configuration not stated)
inactive: Potency (MKL-2) | Potency (UISO) | Potency (WaGa) | Potency (C33A) | outcome (CASKI) | Potency (Es-2) | Potency (HeLa) | outcome (Hek293T) | outcome (JEG-3) | Potency (OV90) | Potency (PA-1) | Potency (Tov-21-G) | Potency (Tov112D) | activity, negative = cell killing [1, 4] -12.1% and -22.6% | activity, negative = cell killing [1, 5] -13.6% and -16.2% | activity, negative = cell killing [1, 6] -23.1% and -4.54% | Potency (astro)

Nc1ccccc1
inactive: Potency (MKL-2) | Potency (UISO) | Potency (WaGa) | Potency (C33A) | outcome (CASKI) | Potency (Es-2) | Potency (HeLa) | outcome (Hek293T) | outcome (JEG-3) | Potency (OV90) | Potency (PA-1) | outcome (SKOV3) | Potency (Tov-21-G) | Potency (Tov112D) | activity, negative = cell killing [1, 4] -4.34% | activity, negative = cell killing [1, 5] -2.5% | activity, negative = cell killing [1, 6] -28.7% | max response [2] -4.01% | outcome [3]

COC(=O)C(c1ccccc1)C1CCCCN1 (configuration not stated)
inactive: activity, negative = cell killing [1, 4] -10.4% | activity, negative = cell killing [1, 5] 3.11% | activity, negative = cell killing [1, 6] -16.7% | Potency (astro) | max response [2] 1.26% and 1.36% | outcome [3]

Clc1ccc2c(c1)C(c1ccccc1)=NCc1nncn1-2
inactive: activity, negative = cell killing [1, 4] -7.06% | activity, negative = cell killing [1, 5] 3.75%

CC(C)(C)c1ccc(O)cc1
inactive: Potency (C33A) | outcome (CASKI) | Potency (Es-2) | Potency (HeLa) | outcome (Hek293T) | outcome (JEG-3) | Potency (OV90) | Potency (PA-1) | Potency (Tov-21-G) | Potency (Tov112D) | activity, negative = cell killing [1, 4] -7.29% | activity, negative = cell killing [1, 5] 7.61% | activity, negative = cell killing [1, 6] -21% | Potency (astro)

CC(C)[C@H]1C(=O)N2CCC[C@H]2[C@]2(O)O[C@](NC(=O)[C@@H]3C[C@@H]4c5cccc6[nH]cc(c56)C[C@H]4N(C)C3)(C(C)C)C(=O)N12
inactive: activity, negative = cell killing [1, 4] -21%
active: Potency ([1]; tumour line A) 7.08 µM

O=C(N/N=C/c1ccc([N+](=O)[O-])o1)c1cc([N+](=O)[O-])cc([N+](=O)[O-])c1O
inactive: Potency (UISO) | Potency (C33A) | outcome (CAOV3) | outcome (CASKI) | Potency (Es-2) | Potency (HeLa) | outcome (Hek293T) | outcome (JEG-3) | Potency (OV90) | Potency (PA-1) | outcome (SKOV3) | Potency (Tov-21-G) | Potency (Tov112D) | activity, negative = cell killing [1, 4] -13.9% | activity, negative = cell killing [1, 5] -24.1%

C[C@]12CC[C@H]3[C@@H](CC[C@@]45O[C@H]4C(O)=C(C#N)C[C@]35C)[C@H]1CC[C@H]2O
inactive: Potency (C33A) | outcome (CAOV3) | outcome (CASKI) | Potency (Es-2) | Potency (HeLa) | outcome (Hek293T) | outcome (JEG-3) | Potency (OV90) | Potency (PA-1) | outcome (SKOV3) | Potency (Tov-21-G) | Potency (Tov112D)

CN1C(=O)C(O)N=C(c2ccccc2)c2cc(Cl)ccc21 (configuration not stated)
inactive: activity, negative = cell killing [1, 4] 2.89% | activity, negative = cell killing [1, 5] -6.26% | activity, negative = cell killing [1, 6] -24.3% | Potency (astro)

CN=C1CN(O)C(c2ccccc2)=c2cc(Cl)ccc2=N1
inactive: activity, negative = cell killing [1, 4] -15.1% and 1.01% | activity, negative = cell killing [1, 5] -14.7% and -15.6%
active: Potency ([1]; tumour line A) 11.2 µM

CN1CC[C@]23c4c5ccc(O)c4O[C@H]2[C@@H](O)C=C[C@H]3[C@H]1C5
active: Potency ([1]; tumour line A) 20 µM
inactive: Potency (C33A) | outcome (CASKI) | Potency (Es-2) | Potency (HeLa) | outcome (Hek293T) | outcome (JEG-3) | Potency (OV90) | Potency (PA-1) | outcome (SKOV3) | Potency (Tov-21-G) | Potency (Tov112D)

C[C@]12CCC(=O)C=C1CC[C@@H]1[C@@H]2CC[C@@]2(C)[C@H]1CC[C@]2(C)O
inactive: Potency (C33A) | outcome (CAOV3) | outcome (CASKI) | Potency (Es-2) | outcome (Hek293T) | outcome (JEG-3) | Potency (OV90) | Potency (PA-1) | Potency (Tov-21-G) | Potency (Tov112D) | activity, negative = cell killing [1, 4] -4.4% and -14.4% | activity, negative = cell killing [1, 5] -24.9% and -19.8% | Potency (astro)
active: Potency (HeLa) 22.4 µM | Potency ([1]; tumour line A) 12.6 µM and 20 µM

CN1C(=O)CC(=O)N(c2ccccc2)c2cc(Cl)ccc21
inactive: activity, negative = cell killing [1, 4] -10.8% | activity, negative = cell killing [1, 5] -2.22% | activity, negative = cell killing [1, 6] -21.5% | Potency (astro)

CCN(CC)C(=O)[C@@H]1C=C2c3cccc4[nH]cc(c34)C[C@H]2N(C)C1
inactive: Potency (C33A) | outcome (CASKI) | Potency (Es-2) | Potency (HeLa) | outcome (Hek293T) | outcome (JEG-3) | Potency (Tov-21-G) | Potency (Tov112D) | activity, negative = cell killing [1, 4] -17.8% | activity, negative = cell killing ([1]; at 194 µM (top of the series), tumour line B) -16.6% | Potency (astro)

COP(=S)(OC)Oc1cc(Cl)c(Cl)cc1Cl
inactive: Potency (UISO) | Potency (WaGa) | Potency (C33A) | outcome (CASKI) | Potency (Es-2) | Potency (HeLa) | outcome (Hek293T) | outcome (JEG-3) | Potency (OV90) | Potency (PA-1) | outcome (SKOV3) | Potency (Tov-21-G) | Potency (Tov112D) | activity, negative = cell killing [1, 4] 10.9% and 7.75% | activity, negative = cell killing [1, 5] -10.8% and 1.81% | activity, negative = cell killing [1, 6] -24.7% and -15.3% | max response [2] 1.25% | outcome [3]

COc1cccc2c1C(=O)c1c(O)c3c(c(O)c1C2=O)C[C@@](O)(C(=O)CO)CC3OC1CC(N2CCOC(OC)C2)C(O)C(C)O1 (some centres not stated)
active: Potency (UISO) 0.0188 µM | Potency (WaGa) 0.0237 µM | Potency (C33A) 0.282 µM | Potency (HeLa) 0.224 µM | Potency (OV90) 0.447 µM | Potency (Tov-21-G) 0.1 µM | Potency (Tov112D) 0.1 µM

Cc1nnc2n1-c1ccc(Cl)cc1C(c1ccccc1)=NC2
inactive: activity, negative = cell killing [1, 5] 7.45%

CC(=O)NC1CCSC1=O (configuration not stated)
inactive: Potency (UISO) | Potency (WaGa) | Potency (C33A) | outcome (CASKI) | Potency (Es-2) | Potency (HeLa) | outcome (Hek293T) | outcome (JEG-3) | Potency (OV90) | Potency (PA-1) | outcome (SKOV3) | Potency (Tov-21-G) | Potency (Tov112D) | activity, negative = cell killing ([1]; at 21.2 µM (top of the series), tumour line B) -5.98% | activity, negative = cell killing ([1]; at 21.2 µM (top of the series), tumour line D) 7.84% | activity, negative = cell killing ([1]; at 21.3 µM (top of the series), tumour line A) -12.3% | activity, negative = cell killing [1, 4] -16.4% | activity, negative = cell killing [1, 5] -12.7% | Potency (astro)

CN1CCC(O)(c2ccc(F)cc2)C(C(=O)c2ccc(F)cc2)C1 (configuration not stated)
active: Potency ([1]; tumour line A) 12.6 µM | Potency ([1]; tumour line B) 28.2 µM
inactive: Potency (UISO) | Potency (WaGa) | Potency (C33A) | outcome (CASKI) | Potency (Es-2) | Potency (HeLa) | outcome (Hek293T) | outcome (JEG-3) | Potency (OV90) | Potency (PA-1) | outcome (SKOV3) | Potency (Tov-21-G) | Potency (Tov112D) | Potency (astro)

C[C@]12CCC(=O)C=C1CC[C@@H]1[C@H]3CC[C@](C)(O)[C@@]3(C)CC[C@@H]12
active: Potency (HeLa) 31.6 µM | Potency ([1]; tumour line A) 39.8 µM
inactive: Potency (C33A) | outcome (CAOV3) | Potency (Es-2) | outcome (JEG-3) | Potency (Tov-21-G) | activity, negative = cell killing ([1]; at 91.6 µM (top of the series), tumour line B) -15.6%
